Laboratory results reported in PubChem BioAssay (NCATS).
Inconclusive results are not listed. Where a call stands in place of a potency, no number is given. Activity calls are given as the source filed them. The call rests on the fitted dose curve; in most records, active means well fitted cell-killing curve with a large enough effect; inconclusive means small, poorly fitted or top-dose-only effect; inactive means flat fitted curve, though single readings scatter.

Assay: qHTS of pediatric cancer cell lines to identify multiple opportunities for drug repurposing: Primary screen for BT-12 cells (AID 1347101); further: nearly all actives have a fitted effect of over 25% in size
Conditions: BT-12 viability, CellTiter-Glo luminescence, 48 h; series mostly up to 57.3 µM
Text: Drug repurposing or repositioning has been offered as a strategy for drug development in oncology programs. This approach has special potential for childhood cancers and other rare or orphan diseases, where the expected return on new drug development has been a disincentive to pharmaceuticals.
In this project we exploit the poly-pharmacology of drugs to discover new indications via phenotypic screening of a panel of 19 well-characterized cell lines derived from solid tumors seen in children and adolescents. The goal is to identify approved drugs with previously unrecognized anticancer properties that has the potential to reveal new mechanisms and biological processes involved in carcinogenesis or drug resistance. We employed a titration-based paradigm (quantitative high-throughput screening or qHTS), where all compounds were tested at multiple concentrations for their effect on cell viability. Concentration-response curves (CRCs) were derived directly from the primary screen, and both potency and efficacy values were used to identify compounds with robust bioactivity profiles. We screened the NIH Chemical Genomics Center (NCGC) Pharmaceutical Collection (NPC) and Mechanism Interrogation Plate (MIPE) small molecule collections of approved and investigational compounds against these cell lines; and measured metabolically active cells after 48 hours of compound treatment as a proxy for cell viability.
Assay Submitter: Nathalia J. Martinez, National Center for Advancing Translational Sciences, National Institutes of Health, Rockville, MD, USA; email: natalia.martinez@nih.gov
[1] Shen, M et al. Quantitative high-throughput phenotypic screening of pediatric cancer cell lines identifies multiple opportunities for drug repurposing. Oncotarget 2017 Dec 19;9(4):4758-4772. PMID 29435139.
The cells were obtained from University of North Carolina (UNC), Pediatric Preclinical Testing Program (PPT), and Coriell Institute (CI).
qHTS cell viability assay:
Cells were assayed in growth media at a density of 500-1,000 cells/well. Five microliters of cells were dispensed into 1,536-well, white, solid-bottom, TC-treated plates (Greiner Bio One) using a multidrop dispenser and incubated at 37 degrees C, 5% CO2, under a humidified atmosphere for 5 hours. Twenty-three nanoliters of compounds and controls (neutral control DMSO or positive control bortezomib at final concentration of 2.3 µM) were subsequently transferred by Kalypsys pintool. For primary screens, the MIPE collection was tested at 11-point dilutions (final concentrations range from 0.78 nM to 46 µM) and the NPC collection at 8-point dilutions (final concentrations range from 0.59 nM to 46 µM). Compounds tested in follow-up screens were assayed at 11-point dilutions. Cells were incubated for 48 hours, followed by addition of 3 µL of CellTiter-Glo (Promega). After a 15 min incubation at room temperature, samples were analyzed for luminescence intensity using a ViewLux High-throughput CCD imager equipped with clear filters.

Question: With `CC(=O)[C@H]1CC[C@H]2[C@@H]3C=CC4=CC(=O)CC[C@@]4(C)[C@@H]3CC[C@]12C` as the molecule, how does the Potency read?
Answer: inactive

Question: With `Cc1ccc(C(C)OC(=O)C2(C)CCC(C(=O)O)C2(C)C)cc1` (stereo not given) as the molecule, how does the Potency read?
Answer: inactive

Question: Which Potency does the source give for `OCCOCCN1CCN(C(c2ccccc2)c2ccc(Cl)cc2)CC1` (stereo not given) here?
Answer: inactive

Question: Which Potency does the source give for `OCc1cccnc1` here?
Answer: inactive

Question: With `COc1ccc2cc(C=O)ccc2c1` as the molecule, how does the Potency read?
Answer: inactive

Question: For `CN1C(=O)CC(C)(c2ccccc2)C1=O` (stereo not given), which Potency is on record?
Answer: inactive

Question: Which Potency does the source give for `OCCCc1ccccc1` here?
Answer: inactive

Question: Which Potency does the source give for `CCN1CCCC1CN` (stereo not given) here?
Answer: inactive

Question: Which Potency does the source give for `CC(=O)N(CC(=O)N(C)C)c1ccccc1` here?
Answer: inactive

Question: For `CC(=O)OCC[N+](C)(C)C`, which Potency is on record?
Answer: inactive

Question: Which Potency does the source give for `Cc1sccc1Br` here?
Answer: inactive

Question: Which Potency does the source give for `Cc1c(F)cc2c(=O)c(C(=O)O)cn3c2c1CCC3C` (stereo not given) here?
Answer: inactive

Question: For `Cn1c(=O)c2c(ncn2CC(=O)O)n(C)c1=O`, which Potency is on record?
Answer: inactive

Question: Which Potency does the source give for `CCN1C(=O)c2ccccc2C1Nc1ccc(OCCN2CCCCC2)cc1` (stereo not given) here?
Answer: inactive

Question: Which Potency does the source give for `Cc1coc2ccccc2c1=O` here?
Answer: inactive

Question: Which Potency does the source give for `CCOC(=O)O[C@]1(C(=O)OCCl)CC[C@H]2[C@@H]3CCC4=CC(=O)C=C[C@]4(C)[C@H]3[C@@H](O)C[C@@]21C` here?
Answer: inactive

Question: For `CCOCCn1c(C2CCN(CCc3ccc(C(C)(C)C(=O)O)cc3)CC2)nc2ccccc21`, which Potency is on record?
Answer: inactive

Question: Which Potency does the source give for `CCC(=O)O[C@H]1[C@H](O[C@@H]2[C@@H](C)[C@H](O[C@H]3C[C@@](C)(OC)[C@@H](O)[C@H](C)O3)[C@@H](C)C(=O)O[C@H](CC)[C@@](C)(O)[C@H](O)[C@@H](C)C(=O)[C@H](C)C[C@@]2(C)O)O[C@H](C)C[C@@H]1N(C)C` here?
Answer: inactive

Question: Which Potency does the source give for `CC(C)CCCC(C)NCCC(C)C` (stereo not given) here?
Answer: inactive

Question: For `C[C@H]1NCc2cc(-c3ccc4c(=O)c(C(=O)O)cn(C5CC5)c4c3OC(F)F)ccc21`, which Potency is on record?
Answer: inactive

Question: For `O=C(O)C1CCC1`, which Potency is on record?
Answer: inactive

Question: Which Potency does the source give for `COc1cc(C=O)ccc1O` here?
Answer: inactive

Question: With `CC(C)=CCC/C(C)=C/CC/C(C)=C/CCC(=O)OC/C=C(\C)CCC=C(C)C` as the molecule, how does the Potency read?
Answer: inactive

Question: With `C[N+]1(C)CCC(OC(=O)C(O)(c2ccccc2)C2CCCC2)C1` (stereo not given) as the molecule, how does the Potency read?
Answer: inactive

Question: Which Potency does the source give for `NC(=O)NC1N=C([O][Al])NC1=O` (stereo not given) here?
Answer: inactive

Question: With `O=C(O)CNC(=O)CNC(=O)CNC(=O)CSC(=O)c1ccccc1` as the molecule, how does the Potency read?
Answer: inactive

Question: Which Potency does the source give for `O=C(CCOCCOCCOCCOCCC(=O)Nc1c(I)cc(I)c(C(=O)O)c1I)Nc1c(I)cc(I)c(C(=O)O)c1I` here?
Answer: inactive

Question: For `CNC(=O)c1cnn(-c2nc(N)c3ncn([C@@H]4O[C@H](CO)[C@@H](O)[C@H]4O)c3n2)c1`, which Potency is on record?
Answer: inactive

Question: With `O=C1CCCc2c(O)cccc21` as the molecule, how does the Potency read?
Answer: inactive

Question: Which Potency does the source give for `O=C(CO)[C@@H](O)[C@H](O)[C@@H](O)CO` here?
Answer: inactive

Question: For `OC[C@]1(O)OC[C@@H](O)[C@H](O)[C@@H]1O`, which Potency is on record?
Answer: inactive

Question: With `COC(=O)c1cc(Cl)ccc1OC` as the molecule, how does the Potency read?
Answer: inactive

Question: For `CC(C(=O)O)c1ccc(/C=C2\CCCCC2=O)cc1` (stereo not given), which Potency is on record?
Answer: inactive

Question: Which Potency does the source give for `Cc1ncc(CO)c(CO)c1O` here?
Answer: inactive

Question: For `CCCc1ccc(OCC(=O)N2CCN(C(=O)COc3ccc(CCC)cc3OC)CC2)c(OC)c1`, which Potency is on record?
Answer: inactive

Question: Which Potency does the source give for `O=C(CCCl)NCCc1ccccc1` here?
Answer: inactive

Question: With `CSCC[C@H](NC(=O)[C@H](Cc1c[nH]c2ccccc12)NC(=O)CCNC(=O)OC(C)(C)C)C(=O)N[C@@H](CC(=O)O)C(=O)N[C@@H](Cc1ccccc1)C(N)=O` as the molecule, how does the Potency read?
Answer: inactive

Question: With `Nc1ncnc2c1ncn2Cc1c(F)cccc1Cl` as the molecule, how does the Potency read?
Answer: inactive

Question: With `CCN(CC)CCN` as the molecule, how does the Potency read?
Answer: inactive

Question: With `CC(NN)c1ccccc1` (stereo not given) as the molecule, how does the Potency read?
Answer: inactive
